Measurements reported in PubChem BioAssay (Tox21).
Several values for one entry are separate records, joined by “and”; a condition that tells them apart may be missing. Equal values may be shown once. Activity calls are given as the source filed them. A call without a number means that no potency is given here. Calls come from the whole dose curve.

biological target: Acetylcholinesterase (Homo sapiens) (UniProt P22303); assay: Acetylcholinesterase (AChE) small molecule antagonists: enzyme-based qHTS assay with human liver microsomes (AID 1347399); conditions: Potency: qHTS inhibition; series mostly up to 115 µM; note: nearly all actives have a fitted effect of over 60% in size
Excerpt: National Center for Advancing Translational Sciences [NCATS]
Division of Preclinical Innovation [DPI]
U.S. Environmental Protection Agency [EPA]
National Institutes of Environmental Health Sciences [NIEHS]
National Toxicology Program [NTP]
U.S. Food and Drug Administration [FDA]
Acetylcholinesterase (AChE) is the primary cholinesterase in the body that hydrolyzes a key neurotransmitter, acetylcholine. Inhibition of AChE activity can lead to neurotoxicity. The known inhibitors include organophosphorous pesticides (OP), chemical warfare agents, drugs, and various phytochemicals. Some compounds like OP compounds may need metabolic activation to be active AChE inhibitors. The cytochrome P450 (CYP) superfamily in the human microsomes is responsible for the metabolism of various endogenous and exogenous compounds.
An enzyme-based assay with the recombinant human AChE, human liver microsomes and Amplite Colormetric acetylcholinesterase assay kit (AAT Bioquest, Sunnyvale, CA) was used to evaluate compounds in the Tox21 10K library that need metabolic activation for AChE inhibition. The assay uses 5, 5-dithiobis-(2-nitrobenzoic acid) (DTNB) to quantify the thiocholine produced from the hydrolysis of acetylthiocholine by AChE.
Tox21 Assay Protocol Summary:
For the enzyme-based AChE assay with microsomes addition, a mixture of human AChE (50 mU/mL) and human liver microsomes (0.25 mg/mL, final concentration) in 3 uL/well was dispensed into black, clear-bottom 1536-well plates using a Multidrop Combi dispenser (Thermo Scientific, MA). Then, 23 nL of compound or DMSO (vehicle control) was transferred into the assay plates by a Pintool Station (Wako Automation, CA). Following compound addition, 1 uL of NADPH (0.25 mg/mL, final concentration) was transferred to the assay plate by a Flying Reagent Dispenser (Beckman Coulter, CA). The plates were incubated for 30 min at 37 C and 5% CO2, followed by the addition of 4 uL of colorimetric detection cocktail solution (DTNB, acetylthiocholine) into each well using a Flying Reagent Dispenser (Beckman Coulter, CA) and then 10 min incubation at room temperature.
Potency is the fitted concentration of half-maximal effect.

Sequence of Acetylcholinesterase (Homo sapiens) (P22303 whole entry, looked up): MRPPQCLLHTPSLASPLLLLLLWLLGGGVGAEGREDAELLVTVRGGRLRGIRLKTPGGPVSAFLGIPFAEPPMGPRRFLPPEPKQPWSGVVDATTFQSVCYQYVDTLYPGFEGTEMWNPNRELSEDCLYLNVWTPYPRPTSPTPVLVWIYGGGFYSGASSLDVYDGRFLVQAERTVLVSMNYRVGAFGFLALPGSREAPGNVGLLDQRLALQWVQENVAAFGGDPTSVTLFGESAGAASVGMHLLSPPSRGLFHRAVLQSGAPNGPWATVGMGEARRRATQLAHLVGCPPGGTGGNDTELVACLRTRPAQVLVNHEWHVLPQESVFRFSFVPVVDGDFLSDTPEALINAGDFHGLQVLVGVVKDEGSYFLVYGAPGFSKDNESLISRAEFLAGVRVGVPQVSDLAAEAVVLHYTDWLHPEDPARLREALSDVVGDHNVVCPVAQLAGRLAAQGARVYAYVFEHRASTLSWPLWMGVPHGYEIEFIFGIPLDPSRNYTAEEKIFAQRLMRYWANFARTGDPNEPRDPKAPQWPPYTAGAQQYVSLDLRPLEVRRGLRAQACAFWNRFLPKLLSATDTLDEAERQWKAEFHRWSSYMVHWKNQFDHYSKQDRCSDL

Q: With `Cc1cccc(N)c1` as the compound, how does the Potency read?
A: The Potency was “inactive”.

Q: How did the Potency turn out when `CCOc1ccc(N)cc1` was run?
A: Its Potency is “inactive”.

Q: Which Potency does the source give for `O=C(O)Cc1ccccc1` here?
A: Its Potency is “inactive”.

Q: With `CN(C)C(=O)C(c1ccccc1)c1ccccc1` as the compound, how does the Potency read?
A: The Potency was “inactive”.

Q: For `Nc1cccc(Cl)c1`, which Potency is on record?
A: The Potency was “inactive”.

Q: `O=C(O)CCCc1ccc(N(CCCl)CCCl)cc1` was tested. Which Potency did it give?
A: The Potency was “inactive”.

Q: How did the Potency turn out when `Oc1c(Br)cc(Br)cc1Br` was run?
A: The Potency was “inactive”.

Q: How did the Potency turn out when `CNC(=O)O/N=C/C(C)(C)S(C)=O` (stereo not given) was run?
A: The Potency was 2.87 µM (active) and 2.51 µM (active).

Q: `CCCOC(=O)c1ccccc1C(=O)OCCC` was tested. Which Potency did it give?
A: The Potency was “inactive”.

Q: Which Potency does the source give for `CCNc1nc(Cl)nc(NC(C)C)n1` here?
A: The Potency was “inactive”.

Q: How did the Potency turn out when `CN(C)NC(=O)CCC(=O)O` was run?
A: The Potency was “inactive”.

Q: With `ClC(Cl)c1ccccc1` as the compound, how does the Potency read?
A: The Potency was “inactive”.

Q: With `CC(C)c1cccc(C(C)C)c1O` as the compound, how does the Potency read?
A: The Potency was “inactive”.

Q: Which Potency does the source give for `CC(=O)/C=C/c1ccccc1` here?
A: The Potency was “inactive”.

Q: How did the Potency turn out when `C=C(C)C(=O)OCC(CC)CCCC` (stereo not given) was run?
A: Its Potency is “inactive”.

Q: With `CCOC(=O)CC(SP(=O)(OC)OC)C(=O)OCC` (stereo not given) as the compound, how does the Potency read?
A: The Potency was 60.2 µM (active) and 56.4 µM (active).

Q: Which Potency does the source give for `CNCC(O)c1ccc(O)cc1` (stereo not given) here?
A: Its Potency is “inactive”.

Q: `CC(C)CCCCCCOC(=O)c1ccccc1C(=O)OCCCCCCC(C)C` was tested. Which Potency did it give?
A: Its Potency is “inactive”.

Q: For `O=C(O)COc1ccccc1`, which Potency is on record?
A: Its Potency is “inactive”.

Q: With `CNc1cnn(-c2cccc(C(F)(F)F)c2)c(=O)c1Cl` as the compound, how does the Potency read?
A: Its Potency is “inactive”.

Q: Which Potency does the source give for `CNC(=O)O/N=C(\SC)C(=O)N(C)C` here?
A: Its Potency is 12.3 µM (active) and 20 µM (active).

Q: With `Cc1cccc(N)c1C` as the compound, how does the Potency read?
A: The Potency was “inactive”.

Q: `OC[C@@H](O)[C@H]1O[C@@H]2O[C@H](C(Cl)(Cl)Cl)O[C@@H]2[C@H]1O` was tested. Which Potency did it give?
A: Its Potency is “inactive”.

Q: `COC(=O)Nc1cccc(OC(=O)Nc2cccc(C)c2)c1` was tested. Which Potency did it give?
A: The Potency was “inactive”.

Q: Which Potency does the source give for `N#Cc1cccc(C#N)c1` here?
A: The Potency was “inactive”.

Q: For `Nc1ncc([N+](=O)[O-])s1`, which Potency is on record?
A: The Potency was “inactive”.

Q: For `ClCCOCCCl`, which Potency is on record?
A: The Potency was “inactive”.

Q: With `CCOP(=S)(OCC)Oc1ccc([N+](=O)[O-])cc1` as the compound, how does the Potency read?
A: The Potency was 905 nM (active) and 616 nM (active).

Q: With `C/C=C/c1ccc2c(c1)OCO2` as the compound, how does the Potency read?
A: Its Potency is “inactive”.

Q: How did the Potency turn out when `Cl/C=C/Cl` was run?
A: Its Potency is “inactive”.

Q: How did the Potency turn out when `C=CCN=C=S` was run?
A: Its Potency is “inactive”.

Q: How did the Potency turn out when `Cc1cc(Cl)ccc1OC(C)C(=O)O` (stereo not given) was run?
A: The Potency was “inactive”.

Q: `Cc1cccc(C)c1NC(=O)CN1CCCC1=O` was tested. Which Potency did it give?
A: Its Potency is “inactive”.

Q: `CC(=O)C1CCOC1=O` (stereo not given) was tested. Which Potency did it give?
A: The Potency was “inactive”.

Q: For `N#Cc1ccccn1`, which Potency is on record?
A: Its Potency is “inactive”.

Q: Which Potency does the source give for `Cc1ccc(N=C=O)cc1N=C=O` here?
A: The Potency was “inactive”.

Q: For `OCC(O)CCl` (stereo not given), which Potency is on record?
A: Its Potency is “inactive”.

Q: How did the Potency turn out when `Cc1cc(O)ccc1Cl` was run?
A: Its Potency is “inactive”.

Q: Which Potency does the source give for `O=C(O)C(Br)Br` here?
A: The Potency was “inactive”.

Q: How did the Potency turn out when `Nc1cc(Cl)cc(Cl)c1` was run?
A: Its Potency is “inactive”.
